The panel holds about 83,000 compounds, 20% with a hit somewhere; the sample as a whole holds those more often.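 Testing used 96-well plates and a 48-hour single-concentration exposure. Example: -40 means 40% of the starting cells died.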 Unmarked numbers belong to inactive results. Active and inactive are the calls of the source. The calls were made as follows: active = growth percent below 10; inactive = the rest.

What all share (assay): NCI-60 one-dose screen, 48 h (100 = growth as untreated, 0 = no growth, -100 = all killed)
Common to all, as to settings: 10 µM

In experiment [1] the test system is NCI-H23 lung.
Experiment [2] concerns NCI-H226 lung.
Experiment [3] relates to NCI-H322M lung.
In experiment [4] the test system is HOP-62 NSCLC.
Experiment [5] relates to NCI-H460 lung.
The test system of experiment [6] is HOP-92 NSCLC.
Experiment [7] deals with NCI-H522 lung.
The subject of experiment [8] is A549/ATCC NSCLC.
Experiment [9] relates to 786-0 renal.
The test system of experiment [10] is COLO 205 colon.
The subject of experiment [11] is DU-145 prostate.
Experiment [12] deals with K-562 leukemia.
For experiment [13], the system named is MALME-3M melanoma.
For experiment [14], the system named is MDA-MB-231 breast.
The subject of experiment [15] is RXF 393 renal.
For experiment [16], the system named is SF-268 CNS.
Experiment [17] concerns SF-295 CNS.
Experiment [18] has as its system SF-539 CNS.
The subject of experiment [19] is UACC-257 melanoma.
The test system of experiment [20] is M14 melanoma.

Take `CCOc1ccc(-n2cc(-c3ccc(N(C)C)cc3)[n+]3c2CCCCC3)cc1`: the growth in experiment [1] was 0.183% (active); in experiment [2], 18.6%; in [3] it was 45.3%; in experiment [4], 3.02% (active); in [5], 5.52% (active); in experiment [6], -8.52% (active). The growth in experiment [7] was -0.392% (active); in experiment [8], 22.4%; in [9], 20.7%; in experiment [10] it was -68.6% (active); in [11] it was 25.7%; in experiment [12], 9.14% (active). For the same molecule, the growth is 2.39% (active) in experiment [13]; 19.4% in experiment [14]; 39.7% in [15]; 29.1% in experiment [16]; -14.7% (active) in experiment [17]; 26.6% in experiment [18]. In addition, the growth was -12.6% (active) in experiment [19] and 10.4% in [20].

`COc1ccc(-n2nnc3c(sc4ccccc43)c2=O)cc1`: the growth in experiment [1] was 68.5%; in experiment [2], 24.7%; in [3], 37.7%; in [4], -8.23% (active); in experiment [5] it was -18.2% (active); in experiment [6] it was -4.08% (active). For the same molecule, the growth in experiment [7] is 56.6%; in [8], 10.8%; in [9] it was 21.4%; in [10] it was 80.7%; in [11], 60.2%; in [12] it was 91.5%. Moreover, the growth in experiment [13] is 80.6%; in experiment [14] it was 53.8%; in experiment [15], 45%; in experiment [16] it was 53.1%; in experiment [17], 42.3%; in experiment [18], 54.7%. Further, the figures for the growth in experiment [19] and in experiment [20] were 80.8% and 86.5%, respectively.

`COc1cc(-c2nc3ccc(C)cc3[nH]2)ccc1OCC(=O)N=Nc1c(O)[nH]c2ccccc12`: the growth was -17.5% (active) in experiment [1]; 112% in experiment [2]; -33.9% (active) in [3]; -49.4% (active) in experiment [4]; -70.5% (active) in experiment [5]; -12.7% (active) in [6]. Besides, the growth in experiment [7] was -63.5% (active); in experiment [8], 8.54% (active); in experiment [9], -93.5% (active); in experiment [10] it was -37.8% (active); in experiment [11], 2.84% (active); in experiment [12] it was -62.9% (active). In addition, the growth is -68.8% (active) in [13]; -81.2% (active) in experiment [14]; -9.89% (active) in [15]; -35.6% (active) in experiment [16]; -52.8% (active) in experiment [17]; -88.5% (active) in experiment [18]. Further, the growth was 13.8% in experiment [19] and -72.8% (active) in experiment [20].

Take `CCCCCCN=C(N)CCCCCCCCCCC(N)=NCCCCCC`: the growth in experiment [1] was 27.8%; in experiment [2], 51.6%; in experiment [3], 62.4%; in experiment [4], 18.5%; in [5], 13.4%; in experiment [6], 8.01% (active). Further, the growth was 23.9% in [7]; 33.7% in [8]; 37% in experiment [9]; -9.55% (active) in [10]; 58.5% in experiment [11]; 13.5% in [12]. Besides, the growth in experiment [13] is 44.9%; in experiment [14] it was 32.1%; in experiment [15], 35.8%; in experiment [16] it was 28.8%; in experiment [17] it was 41%; in experiment [18], 29.3%. Further, the growth in experiment [19] is 79.8%; in [20] it was 23.2%.

On to `Cn1cnc([N+](=O)[O-])c1/C=C1\Oc2ccc(Cl)cc2C1=O`, for which the growth was 93.9% in experiment [1]; 94.8% in experiment [2]; 91% in [3]; 93.5% in experiment [4]; 99.4% in experiment [5]; 94% in [6]. For the same molecule, the growth in experiment [7] was 52.8%; in [8], 98.4%; in experiment [9], 91.9%; in experiment [10], 100%; in experiment [11] it was 94.2%; in [12], 52.4%. Also, the growth in experiment [13] is 87.6%; in experiment [14], 86.7%; in experiment [15], 99.1%; in experiment [16] it was 86.5%; in [17] it was 105%; in experiment [18], 99.2%. For the same molecule, the growth in experiment [19] is 84.9%; in experiment [20] it was 87.5%.

With `CC(=O)c1ccc(NCn2nc(-c3ccc(Cl)cc3)oc2=S)cc1`, the growth in experiment [1] is 104%; in experiment [2] it was 106%; in [3] it was 110%; in experiment [4], 69.9%; in experiment [5], 106%; in experiment [6] it was 104%. In addition, the growth in experiment [7] was 92%; in experiment [8], 79.2%; in [9], 105%; in [10] it was 107%; in experiment [11], 109%; in experiment [12], 88.1%. The growth in experiment [13] is 114%; in [14] it was 87.8%; in [15] it was 117%; in experiment [16], 109%; in experiment [17] it was 102%; in [18] it was 95%. Also, the results for the growth in experiment [19] and in [20] were 93% and 104%, respectively.

For the molecule `CCCCCC(=O)N1c2ccccc2NC2=C(C(=O)CC(c3ccc(OC)c(OC)c3)C2)C1c1ccc(C(F)(F)F)cc1` (stereo not given), the growth in [1] was 51.5%; in experiment [2] it was 64.8%; in [3], 70.6%; in [4], 54.8%; in [5], 76.9%; in experiment [6], 66.4%. Besides, the growth in experiment [7] was 37.5%; in experiment [8] it was 58.5%; in [9], 65.8%; in [10] it was 69.2%; in [11], 85%; in experiment [12], 28.4%. For the same molecule, the growth is 84.3% in experiment [13]; 69% in [14]; 1.04% (active) in experiment [15]; 57.3% in experiment [16]; 36.1% in experiment [17]; 80.7% in experiment [18]. For the same molecule, the values for the growth in experiment [19] and in experiment [20] were 41.8% and 58.3%, respectively.

For the molecule `Cc1ccc(/C=C2\CN(Cc3cn(CCNc4ccnc5cc(Cl)ccc45)nn3)C/C(=C\c3ccc(C)cc3)C2=O)cc1`, the growth in [1] was -26.8% (active); in [2] it was -66.9% (active); in experiment [3] it was 5.6% (active); in [4] it was -64.5% (active); in experiment [5], -51% (active); in experiment [6], -42.6% (active). Besides, the growth in [7] was -49.5% (active); in [8], -17.2% (active); in experiment [9], -36% (active); in experiment [10], -66.7% (active); in [11], -98.5% (active); in experiment [12], -14.7% (active). The growth is -14.9% (active) in experiment [13]; -27.6% (active) in experiment [14]; -89% (active) in [15]; -70.7% (active) in [16]; -58.8% (active) in experiment [17]; -51.9% (active) in [18]. For the same molecule, the values for the growth in experiment [19] and in experiment [20] were -41.1% (active) and -41.7% (active), respectively.

The values are drawn from PubChem BioAssay (NCI).
